Data as given in PubChem BioAssay AID1159580 (chemical genetic matrix, 2015).
The campaign covered roughly 5,500 compounds. About 2,000 (36%) were called active. Not shown: some 18% with an inconclusive outcome. Rule as the data show it: active = normalized growth mostly below about 0.91 (no sharp cut-off); inconclusive = no clear call, values can overlap the other calls; inactive = mostly above about 0.92. The list shows a part of the results.

Experiment: chemical genetic growth profiling, strain panel (AID 1159580);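 also: tested at 20 µM; growth read once vehicle control cultures reached saturation at 30 °C; 1 = growth at the plate median or of vehicle wells; lower values mean less growth of the strain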
Conditions: growth OD

Measured: normalized growth

Cc1cc2cc3c(C)cc(=O)oc3c(C)c2o1
inactive: S. cerevisiae deletion strains, locus YKL009W, strain mrt4, hits give low values 0.894 | S. cerevisiae deletion strains, locus YKL068W, hits give low values 1.01 | S. cerevisiae deletion strains, locus YKL085W, strain MDH1 (second series), hits give low values 0.992 | S. cerevisiae deletion strains, locus YKL085W, strain MDH1, hits give low values 0.992 | S. cerevisiae deletion strains, locus YKL160W, strain elf1, hits give low values 0.951 | S. cerevisiae deletion strains, locus YKL190W, strain CNB1, hits give low values 0.981 | S. cerevisiae deletion strains, locus YKR001C, strain vps1, hits give low values 0.916 | S. cerevisiae deletion strains, locus YKR026C, strain gcn3, hits give low values 0.987 | S. cerevisiae deletion strains, locus YKR091W, strain srl3, hits give low values 1.01 | S. cerevisiae deletion strains, locus YLL001W, strain dnm1, hits give low values 0.993 | S. cerevisiae deletion strains, locus YLL026W, hits give low values 0.981 | S. cerevisiae deletion strains, locus YLL041C, strain sdh2, hits give low values 1.01 | S. cerevisiae deletion strains, locus YLR027C, strain aat2, hits give low values 1 | S. cerevisiae deletion strains, locus YLR039C, strain RIC1, hits give low values 0.927 | S. cerevisiae deletion strains, locus YLR058C, strain SHM2, hits give low values 0.971 | S. cerevisiae deletion strains, locus YLR102C, strain apc9, hits give low values 0.994 | S. cerevisiae deletion strains, locus YLR113W, strain HOG1, hits give low values 1.02 | S. cerevisiae deletion strains, locus YLR221C, strain rsa3, hits give low values 0.947 | S. cerevisiae deletion strains, locus YLR258W, strain gsy2, hits give low values 0.956 | S. cerevisiae deletion strains, locus YLR262C, strain YPT6 (second series), hits give low values 0.994 | S. cerevisiae deletion strains, locus YLR262C, strain YPT6, hits give low values 0.912 | S. cerevisiae deletion strains, locus YLR268W, strain sec22, hits give low values 0.898 | S. cerevisiae deletion strains, locus YLR320W, strain mms22, hits give low values 0.909 | S. cerevisiae deletion strains, locus YLR330W, strain CHS5, hits give low values 0.984 | S. cerevisiae deletion strains, locus YLR342W, strain FKS1 (second series), hits give low values 0.915 | S. cerevisiae deletion strains, locus YLR342W, strain FKS1, hits give low values 0.994 | S. cerevisiae deletion strains, locus YLR357W, strain rsc2, hits give low values 1.1 | S. cerevisiae deletion strains, locus YLR370C, strain arc18, hits give low values 0.986 | S. cerevisiae deletion strains, locus YLR371W, strain rom2, hits give low values 0.99 | S. cerevisiae deletion strains, locus YLR384C, strain iki3, hits give low values 1 | S. cerevisiae deletion strains, locus YML016C, strain PPZ1, hits give low values 0.951 | S. cerevisiae deletion strains, locus YML120C, strain ndi1, hits give low values 0.996 | S. cerevisiae deletion strains, locus YML124C, strain tub3, hits give low values 0.986 | S. cerevisiae deletion strains, locus YMR058W, strain fet3, hits give low values 0.945 | S. cerevisiae deletion strains, locus YMR078C, strain ctf18, hits give low values 0.974 | S. cerevisiae deletion strains, locus YMR129W, hits give low values 1.02 | S. cerevisiae deletion strains, locus YMR205C, strain PFK2, hits give low values 1.03 | S. cerevisiae deletion strains, locus YMR223W, strain ubp8, hits give low values 0.936 | S. cerevisiae deletion strains, locus YMR231W, strain pep5, hits give low values 1 | S. cerevisiae deletion strains, locus YMR263W, strain SAP30, hits give low values 0.908 | S. cerevisiae deletion strains, locus YMR307W, strain GAS1, hits give low values 0.887 | S. cerevisiae deletion strains, locus YNL067W, strain RPL9B, hits give low values 0.897 | S. cerevisiae deletion strains, locus YNL071W, strain lat1, hits give low values 0.931 | S. cerevisiae deletion strains, locus YNL128W, strain TEP1, hits give low values 0.975 | S. cerevisiae deletion strains, locus YNL153C, strain GIM3, hits give low values 0.918 | S. cerevisiae deletion strains, locus YNL183C, strain NPR1, hits give low values 0.924 | S. cerevisiae deletion strains, locus YNL209W, strain ssb2, hits give low values 0.981 | S. cerevisiae deletion strains, locus YNL233W, strain BNI4, hits give low values 0.885 | S. cerevisiae deletion strains, locus YNL250W, strain rad50, hits give low values 0.963 | S. cerevisiae deletion strains, locus YNL271C, strain bni1, hits give low values 0.964 | S. cerevisiae deletion strains, locus YNL298W, strain CLA4, hits give low values 0.941 | S. cerevisiae deletion strains, locus YNL322C, strain KRE1 (second series), hits give low values 1 | S. cerevisiae deletion strains, locus YNL322C, strain KRE1, hits give low values 0.993 | S. cerevisiae deletion strains, locus YNR049C, strain mso1, hits give low values 1.01 | S. cerevisiae deletion strains, locus YNR052C, strain pop2, hits give low values 0.98 | S. cerevisiae deletion strains, locus YOL006C, strain TOP1, hits give low values 0.585 | S. cerevisiae deletion strains, locus YOL012C, strain htz1 0.819 | S. cerevisiae deletion strains, locus YOL147C, strain pex11, hits give low values 0.986 | S. cerevisiae deletion strains, locus YOR001W, strain rrp6, hits give low values 0.972 | S. cerevisiae deletion strains, locus YOR061W, strain CKA2, hits give low values 0.97 | S. cerevisiae deletion strains, locus YOR069W, strain VPS5, hits give low values 0.974 | S. cerevisiae deletion strains, locus YOR070C, strain gyp1, hits give low values 0.979 | S. cerevisiae deletion strains, locus YOR080W, strain dia2, hits give low values 1 | S. cerevisiae deletion strains, locus YOR083W, strain WHI5, hits give low values 0.941 | S. cerevisiae deletion strains, locus YOR106W, strain vam3, hits give low values 0.98 | S. cerevisiae deletion strains, locus YOR136W, strain idh2, hits give low values 0.969 | S. cerevisiae deletion strains, locus YOR144C, strain elg1, hits give low values 0.979 | S. cerevisiae deletion strains, locus YOR184W, strain ser1, hits give low values 0.875 | S. cerevisiae deletion strains, locus YOR231W, strain MKK1, hits give low values 0.926 | S. cerevisiae deletion strains, locus YOR265W, strain rbl2, hits give low values 0.995 | S. cerevisiae deletion strains, locus YOR270C, strain vph1, hits give low values 0.872 | S. cerevisiae deletion strains, locus YOR290C, strain snf2, hits give low values 0.949 | S. cerevisiae deletion strains, locus YOR316C, strain cot1, hits give low values 0.989 | S. cerevisiae deletion strains, locus YPL051W, strain arl3, hits give low values 0.982 | S. cerevisiae deletion strains, locus YPL055C, strain LGE1, hits give low values 0.88 | S. cerevisiae deletion strains, locus YPL078C, strain atp4, hits give low values 0.976 | S. cerevisiae deletion strains, locus YPL106C, strain sse1, hits give low values 0.92 | S. cerevisiae deletion strains, locus YPL240C, strain hsp82, hits give low values 0.994 | S. cerevisiae deletion strains, locus YPL241C, strain CIN2, hits give low values 0.985 | S. cerevisiae deletion strains, locus YPL256C, strain CLN2, hits give low values 0.993 | S. cerevisiae deletion strains, locus YPR119W, strain clb2, hits give low values 0.987 | S. cerevisiae deletion strains, locus YPR141C, strain kar3, hits give low values 0.996 | S. cerevisiae deletion strains, locus YPR163C, strain tif3, hits give low values 0.969 | S. cerevisiae deletion strains, locus YPR167C, strain met16, hits give low values 0.983 | S. cerevisiae deletion strains, strain wtn01, hits give low values 0.931 | S. cerevisiae strains, strain wild type, hits give low values 0.964
active: S. cerevisiae deletion strains, locus YLR418C, strain cdc73, hits give low values 0.83 | S. cerevisiae deletion strains, locus YML032C, strain rad52, hits give low values 0.8 | S. cerevisiae deletion strains, locus YMR125W, strain sto1, hits give low values 1.11 [resistant] | S. cerevisiae deletion strains, locus YNL248C, strain rpa49, hits give low values 0.861 | S. cerevisiae deletion strains, locus YNL307C, strain MCK1, hits give low values 0.905
